Data published in the supplement of paper PMC10811239.

Key:
Assay in all cases: bioluminescence (viable cell) signal fold change after vs before treatment, normalised to DMSO (ratio); higher = more tumour cell growth / less inhibition
Conditions in all cases: 10 µM; treatment time 6 days
[1] = tested on: LEGO organoid PT (PTEN-/-; TP53-/-)
Protocol: (§1)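 Luc2-labelled iPSC-derived glioblastoma-like organoids (LEGOs, genotypes PT = PTEN-/-;TP53-/-, PTCC = plus CDKN2A/B-/-, PTN = plus NF1-/-) were treated with 10 uM drug for 6 days (applied every other day) at 37 C. Bioluminescence imaging was done before treatment and 2 days after the last dose. BLI signals were normalised to the DMSO control on the same day and then to the pre-treatment signal (N=3).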

[2] = tested on: LEGO organoid PTCC (PTEN-/-; TP53-/-; CDKN2A-/-; CDKN2B-/-)
Protocol: as §1

[3] = tested on: LEGO organoid PTN (PTEN-/-; TP53-/-; NF1-/-)
Protocol: as §1

| SMILES | bioluminescence [1] | bioluminescence [2] | bioluminescence [3] |
| --- | --- | --- | --- |
| N[C@@H]1CONC1=O [D-Cycloserine] | 1.3 | 1.11 | 1.69 |
| CN(C)CCCN1c2ccccc2CCc2ccc(Cl)cc21.Cl [Clomipramine hydrochloride] | 0.859 | 0.71 | 1.5 |
| Nc1nc(NC2CC2)c2ncn([C@H]3C=C[C@@H](CO)C3)c2n1 [Abacavir] | 1.2 | 1.46 | 3.33 |
| Cc1cc2c(s1)Nc1ccccc1N=C2N1CCN(C)CC1 [Olanzapine] | 1.17 | 0.712 | 1.81 |
| COc1c(N2CCNC(C)C2)c(F)cc2c(=O)c(C(=O)O)cn(C3CC3)c12 (stereo not drawn) [Gatifloxacin] | 1.66 | 0.933 | 4.79 |
| Cc1nc2c([nH]1)CCN(C(=O)c1ccc(NC(=O)c3ccccc3-c3ccccc3)cc1)c1ccccc1-2.Cl [Conivaptan hydrochloride] | 0.674 | 3.25 | 0.375 |
| CN(C)CC(c1ccc(O)cc1)C1(O)CCCCC1 (stereo not drawn) [Desvenlafaxine] | 1.01 | 1.07 | 0.36 |
| CCC(C)n1ncn(-c2ccc(N3CCN(c4ccc(OC[C@H]5CO[C@](Cn6cncn6)(c6ccc(Cl)cc6Cl)O5)cc4)CC3)cc2)c1=O (stereo partly drawn) [Itraconazole] | 1.69 | 0.596 | 1.31 |
| CCc1nn(CCCN2CCN(c3cccc(Cl)c3)CC2)c(=O)n1CCOc1ccccc1.Cl [Nefazodone hydrochloride] | 1.4 | 1.12 | 0.52 |
| CS(=O)(=O)c1cccc(C[C@H](NC(=O)c2c(Cl)cc3c(c2Cl)CCN(C(=O)c2ccc4ccoc4c2)C3)C(=O)O)c1 [Lifitegrast] | 1.49 | 1.08 | 0.439 |
| NC(=O)N1c2ccccc2CC(=O)c2ccccc21 [Oxcarbazepine] | 0.572 | 0.951 | 1.05 |
| CCCNS(=O)(=O)Nc1ncnc(OCCOc2ncc(Br)cn2)c1-c1ccc(Br)cc1 [Macitentan] | 1.16 | 0.835 | 0.938 |
| CCC1=CC2CN(C1)Cc1c([nH]c3ccccc13)[C@](C(=O)OC)(c1cc3c(cc1OC)N(C)[C@H]1[C@@](O)(C(=O)OC)[C@H](OC(C)=O)[C@]4(CC)C=CCN5CC[C@]31[C@@H]54)C2.O=C(O)[C@H](O)[C@@H](O)C(=O)O.O=C(O)[C@H](O)[C@@H](O)C(=O)O (stereo partly drawn) [Vinorelbine ditartrate] | 0.558 | 0.445 | 1.54 |
| Cl.CN(C)CC\C=C1\c2ccccc2CCc2ccccc12 [Amitriptyline hydrochloride] | 1.32 | 0.794 | 1.12 |
| CN1C(=O)OC(C)(C)C1=O [Trimethadione] | 0.57 | 1.38 | 0.909 |
| CCCCCCCCCC(=O)OCCN1CCN(CCCN2c3ccccc3Sc3ccc(C(F)(F)F)cc32)CC1 [Fluphenazine decanoate] | 0.875 | 2.63 | 0.964 |
| CC1(C)O[C@@H]2[C@@H](CO[C@@]3(COS(N)(=O)=O)OC(C)(C)O[C@@H]23)O1 [Topiramate] | 1.02 | 1.62 | 5.65 |
| Nc1ccn([C@@H]2CS[C@H](CO)O2)c(=O)n1 [Lamivudine] | 0.906 | 0.674 | 1.2 |
| COc1cc(C(C)=O)ccc1OCCCN1CCC(c2noc3cc(F)ccc23)CC1 [Iloperidone] | 1.45 | 1.06 | 2.12 |

| SMILES | bioluminescence [1] | bioluminescence [2] | bioluminescence [3] |
| --- | --- | --- | --- |
| OC[C@H]1O[C@@H](n2cnc3c2NC=NC[C@H]3O)C[C@@H]1O [Pentostatin] | 0.674 | 0.797 | 1.59 |
| CN(C)CCc1c[nH]c2ccc(C[C@H]3COC(=O)N3)cc12 [Zolmitriptan] | 0.724 | 1.52 | 1.34 |
| CC(C)Cc1ccc(C(C)C(=O)O)cc1 (stereo not drawn) [Ibuprofen] | 1.56 | 0.624 | 1.57 |
| COC(c1ccccc1)(c1ccccc1)[C@H](Oc1nc(C)cc(C)n1)C(=O)O [Ambrisentan] | 0.999 | 1.39 | 1.08 |
| COc1ccc(Cl)cc1C(=O)NCCc1ccc(S(=O)(=O)NC(=O)NC2CCCCC2)cc1 [Glyburide] | 2.23 | 1.51 | 1.61 |
| CCCC(CCC)C(=O)O.CCCC(CCC)C(=O)[O-].[Na+] [Divalproex Sodium] | 0.727 | 0.404 | 0.401 |
| COC(=O)N[C@H](C(=O)N[C@@H](Cc1ccccc1)[C@@H](O)CN(Cc1ccc(-c2ccccn2)cc1)NC(=O)[C@@H](NC(=O)OC)C(C)(C)C)C(C)(C)C.O=S(=O)(O)O [Atazanavir sulfate] | 1.05 | 0.573 | 6.56 |
| CCCCN1CCCCC1C(=O)Nc1c(C)cccc1C.Cl (stereo not drawn) [Bupivacaine hydrochloride] | 1.37 | 1.22 | 0.809 |
| Cl.O[C@@H](c1cc(C(F)(F)F)nc2c(C(F)(F)F)cccc12)[C@H]1CCCCN1 [Mefloquine hydrochloride] | 0.499 | 0.922 | 0.359 |
| CC(=O)OCC[N+](C)(C)C.[Cl-] [Acetylcholine chloride] | 0.981 | 1.09 | 1.15 |
| CCN(CC)CC(=O)Nc1c(C)cccc1C [Xylocaine] | 1.02 | 1.13 | 1.22 |
| Cc1cc(C)nc(NS(=O)(=O)c2ccc(N)cc2)n1 [Sulfamethazine] | 0.814 | 0.645 | 1.03 |
| CCOC(=O)c1ccc(C#Cc2ccc3c(c2)C(C)(C)CCS3)nc1 [Tazarotene] | 1.52 | 1.42 | 1.11 |
| O=NN(CCCl)C(=O)NC1CCCCC1 [Lomustine] | 2.59 | 1.17 | 1.92 |
| CCC(C)(C)C(=O)O[C@H]1C[C@@H](C)C=C2C=C[C@H](C)[C@H](CC[C@@H]3C[C@@H](O)CC(=O)O3)[C@H]21 [Simvastatin] | 1.45 | 1.71 | 0.364 |
| Cn1c(=O)c2[nH]cnc2n(C)c1=O [Theophylline] | 0.849 | 1.2 | 2.42 |
| C[N+](C)(C)CCO.[Cl-] [Choline chloride] | 1.48 | 0.614 | 2.09 |
| O=c1[nH]c(=O)n(C2CCCO2)cc1F (stereo not drawn) [Tegafur] | 1.04 | 1.14 | 0.727 |
| CC(C)c1nc(CN(C)C(=O)N[C@H](C(=O)N[C@@H](Cc2ccccc2)C[C@H](O)[C@H](Cc2ccccc2)NC(=O)OCc2cncs2)C(C)C)cs1 [Ritonavir] | 1.3 | 2 | 1.83 |

| SMILES | bioluminescence [1] | bioluminescence [2] | bioluminescence [3] |
| --- | --- | --- | --- |
| CCCN(CCC)CCc1cccc2c1CC(=O)N2.Cl [Ropinirole hydrochloride] | 1.27 | 1.02 | 0.313 |
| CC(C)c1c(C(=O)Nc2ccccc2)c(-c2ccccc2)c(-c2ccc(F)cc2)n1CC[C@@H](O)C[C@@H](O)CC(=O)[O-].CC(C)c1c(C(=O)Nc2ccccc2)c(-c2ccccc2)c(-c2ccc(F)cc2)n1CC[C@@H](O)C[C@@H](O)CC(=O)[O-].[Ca+2] [Atorvastatin Calcium] | 1.09 | 0.222 | 0.0875 |
| CC/C(=C(/CC)c1ccc(O)cc1)c1ccc(O)cc1 [Diethylstilbestrol] | 1.01 | 0.673 | 2.47 |
| O=C1CCc2ccc(OCCCCN3CCN(c4cccc(Cl)c4Cl)CC3)cc2N1 [Aripiprazole] | 0.399 | 0.382 | 0.284 |
| N[C@H]1CONC1=O [L-Cycloserine] | 0.758 | 1.26 | 0.884 |
| CCCN(CCC)S(=O)(=O)c1ccc(C(=O)O)cc1 [Probenecid] | 3.62 | 1.41 | 1.62 |
| COc1cc2ncnc(Nc3ccc(F)c(Cl)c3)c2cc1OCCCN1CCOCC1 [Gefitinib] | 1.78 | 1.22 | 2.43 |
| CCc1c(C)[nH]c2c1C(=O)C(CN1CCOCC1)CC2.Cl (stereo not drawn) [Molindone hydrochloride] | 0.607 | 1.39 | 1.2 |
| NC(=O)c1cn(Cc2c(F)cccc2F)nn1 [Rufinamide] | 0.54 | 2.69 | 1 |
| Nc1ncnc2c1ncn2[C@@H]1O[C@H](CO)[C@@H](O)[C@H]1OP(=O)(O)O [Adenosine-2'-monophosphate] | 1.31 | 1.96 | 1.26 |
| N#Cc1ccc2[nH]cc(CCCCN3CCN(c4ccc5oc(C(N)=O)cc5c4)CC3)c2c1 [Vilazodone] | 0.812 | 1.83 | 0.898 |
| CN1CCN2c3ncccc3Cc3ccccc3C2C1 (stereo not drawn) [Mirtazapine] | 1.1 | 1.47 | 0.789 |
| Cl.N=C1CCCN1Cc1[nH]c(=O)[nH]c(=O)c1Cl [Tipiracil hydrochloride] | 0.741 | 1.21 | 0.848 |
| Cl.Cl.OCCOCCN1CCN(C(c2ccccc2)c2ccc(Cl)cc2)CC1 (stereo not drawn) [Hydroxyzine dihydrochloride] | 1.29 | 0.859 | 2.31 |
| CO/N=C(\C(=O)N[C@@H]1C(=O)N2C(C(=O)[O-])=C(CSc3nc(=O)c([O-])nn3C)CS[C@H]12)c1csc(N)n1.CO/N=C(\C(=O)N[C@@H]1C(=O)N2C(C(=O)[O-])=C(CSc3nc(=O)c([O-])nn3C)CS[C@H]12)c1csc(N)n1.O.O.O.O.O.O.O.[Na+].[Na+].[Na+].[Na+] [Ceftriaxone sodium] | 0.964 | 1.62 | 2.01 |
| C#Cc1cccc(Nc2ncnc3cc(OCCOC)c(OCCOC)cc23)c1.Cl [Erlotinib hydrochloride] | 1.53 | 1.66 | 2.02 |
| CCN1CCN(C(=O)N[C@@H](C(=O)N[C@@H]2C(=O)N3[C@@H]2SC(C)(C)[C@@H]3C(=O)[O-])c2ccccc2)C(=O)C1=O.[Na+] [Piperacillin sodium salt] | 1.08 | 1.11 | 0.935 |
| Cl.Nc1c2c(nc3ccccc13)CCCC2.O [Tacrine hydrochloride hydrate] | 0.719 | 0.819 | 1.22 |
